High-throughput results: PubChem BioAssay, National Center for Advancing Translational Sciences (NCATS)
LASV entry inh: Lassa virus entry inhibition; Potency, µM (doses to about 37.9 µM), for the others: at the top dose activity change, negative = inhibition, most hits filed as inhibitors; Lassa virus pseudotype entry inhibition, cell reporter; actives 1.2% (n = 300,000); AID 540256; calls by dose curve; tested in HEK293 cells; note: potency is the fitted concentration of half-maximal effect; % is set by controls: 0 for no effect and ±100 for the full control effect; nearly all actives have a fitted effect of over 50% in size
CHX counter: counter-screen for Shiga toxin inhibitors: cycloheximide protein synthesis inhibition | cell reporter, cycloheximide protein synthesis inhibition counterscreen | max response, % | actives 12% (n = 300,000) | AID 2314; in the data active = max response mostly above about 13%, no sharp cut-off; inactive = mostly below about 14%; note: read at 38.3 µM for the half of the compounds with a filed dose; 0% is about no effect
Shiga inhibitor: inhibitors of Shiga toxin in Vero cells; Vero cells, Shiga toxin protein synthesis inhibition reporter; inhibition, % at 38.7 µM; actives 9.2% (n = 290,000); in the data active = inhibition mostly above about 28%, no sharp cut-off; inactive = mostly below about 43%; note: 0% is about no effect
Pf growth 96h: P. falciparum growth inhibition at 96 hours; actives 6.9% (n = 320,000); Potency, µM (top dose mostly 28.7 µM), for the others: at the highest dose activity change, negative = inhibition, hits mostly inhibitors; AID 504834; P. falciparum luciferase reporter growth, 96 h; note: potency is the fitted concentration of half-maximal effect; % is set by controls: 0 for no effect and ±100 for the full control effect
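Luminescence readout: decreased luciferase signal marks inhibited growth of reporter-expressing P. falciparum in infected red cells (2% hematocrit, 0.05% parasitemia final), exposed to compound two generations (96 h, 37 C, 5% CO2).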
Marburg entry inh: blocks Marburg virus binding to or entry into cells; Marburg virus pseudotyped entry inhibition, cell reporter; Potency, µM (titrated, usually from 37.8 µM), for the others: top-dose activity change, negative = inhibition, most hits filed as inhibitors; actives 1.8% (n = 300,000); AID 540276; calls by dose curve; tested in HEK293 cells; note: potency is the fitted concentration of half-maximal effect; % is set by controls: 0 for no effect and ±100 for the full control effect
Pf growth 48h: P. falciparum growth inhibition at 48 hours (one generation) | P. falciparum luciferase growth in erythrocytes, 48 h | Potency, µM (doses to about 28.7 µM), inactives show at the top dose activity change, negative = inhibition, usual class: inhibitors | actives 5.9% (n = 310,000) | AID 504832; note: potency is the fitted concentration of half-maximal effect; % is set by controls: 0 for no effect and ±100 for the full control effect
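Here the parasites carry a stable luciferase gene and grow inside erythrocytes in Albumax-based RPMI medium with compound for one erythrocytic cycle. Activity is scored as loss of luminescent signal.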
Numbers without * were called inactive; u = inconclusive; x = no result shown; [ ] = another dose, or the depositor's remark. In the library only some 19% were active in any assay of this set; here they are far more common. Unless noted, calls come from the whole dose curve; as a rule, active = well fitted inhibition curve with a large enough effect; inconclusive = small, poorly fitted or top-dose-only effect, or another doubt; inactive = no such curve, though single readings can be large or run the other way.

SMILES	LASV entry inh	CHX counter	Shiga inhibitor	Pf growth 96h	Marburg entry inh	Pf growth 48h
CCCCCCc1c(C)c2ccc(OCC(=O)N[C@@H](Cc3ccccc3)C(=O)O)cc2oc1=O	x	-3	-6	-26%	x	-6%
COc1ccc(/C=C2\SC(=S)N(C(C)C(=O)NC3C=CS(=O)(=O)C3)C2=O)cc1 (stereo unspecified)	-21%[46.1 µM]	23*	31*	27%	3%[46.1 µM]	33%
C/C(=N\NC(=O)c1ccc(N(C)C)cc1)c1ccc(C)cc1C	u	21	24*	-16%	u	11%
O=C(NNc1ccc(C2CCCCC2)cc1)C(O)(c1ccccc1)c1cccs1 (stereo unspecified)	u	16*	37	74%	u	u
CCN(CC)CCn1c(NCc2cccc(OC)c2)nc2ccccc21	-1%	6	26	u	-23%	x
OCCNc1nc(NCc2ccccc2)c2ccccc2n1	18%[46.1 µM]	-1	-5	12µM*	u	u
COc1ccc(-c2nn(CCC#N)cc2C(=O)NCc2ccccc2)cc1OC	x	-3	-4	12µM*	x	232%
COc1ccc2nc3oc(C(=O)NCc4ccccc4OC)cc3cc2c1	25%[46.1 µM]	x	x	x	1%[46.1 µM]	x
Cc1[nH]n2c(=O)c3c(nc2c1-c1ccc(F)cc1)CCCC3	0%	6	14	11%[5.75 µM]	1%[46.1 µM]	-5%
COc1ccc2nc(/N=C/c3c(C)[nH]n(-c4ccc(C)cc4)c3=O)sc2c1	5%	17*	14	u	15%	34%
O=C(Nc1ccccc1)c1cccc(C(F)(F)F)c1	6%	11*	33*	3%	u	42%
CCOC(=O)CC(=O)CSc1nc2c(cc1C#N)CCC2	6%	14	4	89%	-19%	52%
Cc1ccc(/C=N/NC(=O)NC2CCCCC2)o1	u	21*	41*	-6%	12%[46.1 µM]	13%
Cc1cc(NC(=O)c2cccc(S(=O)(=O)N3CCCCC3)c2)no1	-4%	9.3*	11	21%	9%	u
O=C(CCC1N=C2c3ccccc3N=C(SCc3ccccc3Cl)N2C1=O)NCc1cccs1 (stereo unspecified)	22%[46.1 µM]	x	x	x	x	x
CCCC(=O)Nc1cc(-c2nn(C)c(=O)c3ccccc23)ccc1OC	-21%	-9	-18	u	u	u
CCOC(=O)c1c(C)[nH]c(C(=O)/C(C#N)=C/c2ccc(OCC)cc2)c1C	10%	8	13	-5%	-15%	-14%
CCOC(=O)C1CCCN(C(=O)c2ccc3c(c2)NC(=O)C(N2CCOCC2)S3)C1 (stereo unspecified)	-1%	-2	-9	u	u	8.3µM*
FC(F)(F)c1ccc(Cl)c(N/N=C/c2ccc(N3CCOCC3)s2)c1	-14%	11	-3	7.4µM*	2%	u
Cc1cc(-c2csc(NC(=O)c3cccc(S(=O)(=O)N(C)C)c3)n2)c(C)n1-c1ccccc1	-1%	9	39*	12µM*	1%	8.3µM*
O=C(c1cccs1)N1CCC(c2nc3c(nnn3Cc3c(Cl)cccc3Cl)c(=O)[nH]2)CC1	x	-10	-1	u	1%[46.1 µM]	5.9µM*
N#Cc1ccccc1S(=O)(=O)N1CCN(C(=O)CN2CCCC2c2cccs2)CC1 (stereo unspecified)	x	x	x	4.7µM*	x	9.3µM*
COc1cccc(-c2noc(Cn3nc(C)c([N+](=O)[O-])c3C)n2)c1	3%	-1	-8	-12%	-14%	u
COc1ccc(-c2nc(NC(=O)C3CCN(c4nc5ccccc5o4)CC3)sc2C)cc1	u	-4	-3	x	u	8.3µM*
Cc1noc(C)c1C(=O)Nc1nc2ccc(S(C)(=O)=O)cc2s1	u	2	32	-27%	u	15%
SMILES	LASV entry inh	CHX counter	Shiga inhibitor	Pf growth 96h	Marburg entry inh	Pf growth 48h
CCC(=O)c1coc2ccc(O)cc12	-8%	x	x	x	30%	x
Cc1cc(NC(=O)Nc2ccccc2Cl)no1	17%	27*	64*	u	7%	46%
CC12Cc3ccc4ccccc4c3C=C1C[N+](C)(C)C2 (stereo unspecified)	21%	-3	-11	1.7µM*	u	x
Cc1ccc(C)c(CNc2ccc(S(=O)(=O)N3CCCCC3)cc2)c1	x	x	x	u	x	12µM*
Cc1cc(C)n(Cc2ccc(C(=O)NN)o2)n1	x	8	15	24%	x	u
COc1cccc(CCNC(=O)c2ccc(C#N)cc2)c1	6%	21*	38*	-54%	u	19%
